Experimental data as given in PubChem BioAssay.
Active and inactive are the calls of the source. Unless noted, no stated cut-off is given here; in the data, active means inhibition above about 80%; inactive means the rest.

Key:
[1] = viability loss with induced miR-34 in A549 – imaging, A549 dox-inducible miR-34, nuclei and caspase counts, primary screen (AID 1347080;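 active means compounds whose cell count with miR-34 switched on is under 0.7 times the count with it off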); conditions: A549 miR-34 inducible, Hoechst nuclei count, 48 h
[2] = MELAS cybrid and Rieske KO viability enhancers – cell-based, MELAS cybrids, Rieske KO mouse fibroblasts, CellTiter-Glo, primary screen (AID 1508586;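 active means mean z-score across replicates of 1.96 or higher in either the MELAS or the Rieske mutant cell line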;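 further: z relative to plate mean and SD of compound and empty wells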); conditions: low glucose
[3] = growth inhibition, single agent or in combination, cell-based, chromothripsis tumors, cisplatin or BGB combos (AID 1671449); conditions: LFS_MB_P medulloblastoma cells;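 further: cells exposed for 96 hours; 0% = vehicle DMSO and 100% = killing by high DMSO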
[4] = growth inhibition, single agent and combos, cell-based, chromothripsis tumors, cisplatin or BGB combos (AID 1671450); conditions: HDN33 neuroblastoma cells, stronger effect = higher value;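 further: cells exposed to compound for four days; 0% = vehicle DMSO and 100% = cell killing by high DMSO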
[5] = growth inhibition, single agents and combos, ICB984, cell-based, cisplatin or BGB combos, synergistic combos for chromothripsis tumors (AID 1671451; call rule not given here;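 further: cells exposed for 96 hours before readout; 0% = vehicle DMSO and 100% = killing by high DMSO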); conditions: ICB984 medulloblastoma cells, drug combinations, stronger effect = higher value
[6] = growth inhibition, single agents and combos, LFS_MB_1R, cell-based, cisplatin or BGB combos, synergistic combos for chromothripsis tumors (AID 1671452); conditions: LFS_MB_1R medulloblastoma cells, stronger effect = higher value;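 further: cells exposed for 96 hours before readout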
[7] = growth inhibition, single agents and combos, HTB85, cell-based, BGB or cisplatin IC20 combos, synergistic combos for chromothripsis tumors (AID 1671453); conditions: HTB85 osteosarcoma cells, drug combinations, stronger effect = higher value;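 further: cells exposed for 96 hours before readout; 0% = vehicle DMSO and 100% = high DMSO killing control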
[8] = growth inhibition, single agents and combos, CRL2098, cell-based, BGB or cisplatin IC20 combos, synergistic combos for chromothripsis tumors (AID 1671454); conditions: CRL2098 osteosarcoma cells, drug combinations, stronger effect = higher value;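 further: cells exposed for 96 h before readout; 0% = vehicle DMSO and 100% = killing by high DMSO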
[9] = growth inhibition, single agents and combos, HD-MB03, cell-based, BGB or cisplatin IC20 combos, synergistic combos for chromothripsis tumors (AID 1671455; in the data active means inhibition above about 83%;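 further: 0% = vehicle DMSO and 100% = high DMSO as cytotoxic control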); conditions: HD-MB03 medulloblastoma cells, stronger effect = higher value
[10] = growth inhibition, single agents and combos, UWB1.289, cell-based, BGB or cisplatin combos, synergistic combos for chromothripsis tumors (AID 1671456); conditions: UWB1.289 ovarian carcinoma cells, stronger effect = higher value;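 further: cells exposed to compound for four days; 0% = vehicle DMSO and 100% = killing by high DMSO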
[11] = growth inhibition, single agents and combos, LFS_MB_2R, cell-based, cisplatin combos, synergistic combos for chromothripsis tumors (AID 1671457); conditions: LFS_MB_2R medulloblastoma cells, stronger effect = higher value;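 further: cells exposed to compound for four days before readout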
[12] = growth inhibition, MDA-MB-436, cell-based, BGB or cisplatin combos, synergistic combos for chromothripsis tumors (AID 1671458; call rule not given here;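 further: cells exposed for 96 hours; 0% = vehicle DMSO and 100% = killing by high DMSO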); conditions: MDA-MB-436 breast carcinoma growth inhibition, drug combinations, stronger effect = higher value
[13] = UWB1.289_BRCA1 ovarian cancer growth, cell-based, BGB or cisplatin combinations (AID 1671459); conditions: UWB1.289 BRCA1 ovarian carcinoma, drug combinations, stronger effect = higher value
[14] = drug combination toxicity in non-malignant astrocytes – cell-based, BGB or cisplatin IC20 combos, cytotoxicity control for chromothriptic childhood tumor combination screen (AID 1671460); conditions: Human astrocytes, viability inhibition, drug combinations, at 0.5 µM, stronger effect = higher value;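 further: cells exposed to compounds for 96 hours before viability readout; 0% = vehicle and 100% = killing control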
[15] = BT084 cell growth, single and combined drugs, ICGC_MB145, cisplatin and BGB IC40 combos (AID 1671461); conditions: BT084 medulloblastoma cells, drug combinations, stronger effect = higher value;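 further: cells exposed to drugs for 96 hours; 0% = vehicle DMSO and 100% = high DMSO full killing control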
[16] = RCMB18 cell growth, single agent and combined, cisplatin and BGB IC40 combos (AID 1671462); conditions: RCMB18 medulloblastoma cells, stronger effect = higher value;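 further: cells exposed to compound for four days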
[17] = CRL1545 cell growth, single agent and combined, cisplatin and BGB IC20 combos (AID 1671464); conditions: CRL1545 osteosarcoma cells, stronger effect = higher value;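 further: cells exposed to compound for 96 hours before readout; 0% = vehicle DMSO and 100% = high DMSO killing control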
[18] = measured here: combination with BGB IC40, at 0.05 µM
[19] = measured here: with BGB IC20 combination, at 0.5 µM
[20] = measured here: with cisplatin IC20 combination, at 0.5 µM
[21] = measured here: combination with cisplatin, at 0.5 µM
[22] = measured here: combination with cisplatin, at 5 µM

Which fold change ([1]; stronger effect = lower value, cell number ratio, induced over uninduced) does the source give for `O=c1[nH]c(=O)n(C2CC(O)C(CO)O2)cc1I` (centres undefined) here?
The fold change was 0.851 (inactive).

And the fold change ([1]; measured here: relative caspase fold change +Dox/-Dox)?
The fold change was 0.749.

And the cell count ([1]; measured here: total cells with miR-34 induction, stronger effect = lower value)?
The cell count was 6980.

And the cell count ([1]; measured here: total cells without miR-34 induction)?
The cell count was 8200.

And the z-score ([2]; MELAS cybrid survival, CellTiter-Glo 48 h, stronger effect = higher value)?
Its z-score is -0.224 (inactive).

And the z-score ([2]; Rieske KO mouse fibroblast survival, CellTiter-Glo 72 h)?
Its z-score is -0.483.

What about the inhibition ([3]; at 0.5 µM, stronger effect = higher value) of the same compound?
Its inhibition is 4.71% (inactive).

What about the inhibition ([3]; measured here: combination with BGB IC20, at 0.005 µM) of the same compound?
Its inhibition is 8.42%.

And the inhibition ([3]; measured here: combination with BGB IC40, at 0.005 µM)?
Its inhibition is -21.4%.

And the inhibition [3, 18]?
Its inhibition is 12.9%.

And the inhibition ([3]; measured here: combination with cisplatin, at 0.5 µM, stronger effect = higher value)?
The inhibition was -5.31%.

And the inhibition ([3]; measured here: combination with cisplatin, at 5 µM, stronger effect = higher value)?
Its inhibition is 2.43%.

And the inhibition ([4]; BGB combo, at 5 µM)?
The inhibition was 9.54%.

What about the inhibition ([4]; at 0.5 µM) of the same compound?
The inhibition was -18.4% (inactive).

What about the inhibition ([4]; cisplatin combo, at 5 µM) of the same compound?
Its inhibition is 3.9%.

And the inhibition [4, 19]?
The inhibition was -28.5%.

And the inhibition [4, 20]?
Its inhibition is -14%.

And the inhibition ([4]; single agent, at 5 µM)?
The inhibition was 24%.

And the inhibition ([5]; BGB IC20 combo, at 0.005 µM)?
The inhibition was -15.6%.

And the inhibition ([5]; BGB IC40 combo, at 0.005 µM)?
The inhibition was -20.9%.

And the inhibition ([5]; BGB IC40 combo, at 0.05 µM)?
Its inhibition is -13.7%.

What about the inhibition ([5]; at 0.5 µM) of the same compound?
The inhibition was -8.85% (inactive).

What about the inhibition ([5]; cisplatin combo, at 0.05 µM) of the same compound?
The inhibition was -13.7%.

What about the inhibition ([5]; cisplatin combo, at 0.5 µM) of the same compound?
Its inhibition is -12.8%.

And the inhibition ([5]; cisplatin combo, at 5 µM)?
The inhibition was -9.03%.

And the inhibition ([5]; measured here: 5 uM single agent, at 5 µM)?
The inhibition was 4.46%.

What about the inhibition ([6]; at 0.5 µM) of the same compound?
Its inhibition is -47.8% (inactive).

And the inhibition [6, 18]?
The inhibition was -9.63%.

And the inhibition [6, 21]?
The inhibition was -105%.

What about the inhibition [6, 22] of the same compound?
Its inhibition is -24%.

And the inhibition ([7]; at 0.5 µM)?
The inhibition was -28.2% (inactive).

And the inhibition ([7]; measured here: with BGB IC20, at 0.5 µM)?
The inhibition was -26.8%.

And the inhibition ([7]; measured here: with BGB IC20, at 5 µM)?
Its inhibition is -4.26%.

And the inhibition ([7]; measured here: with cisplatin IC20, at 0.5 µM)?
The inhibition was -39.9%.

What about the inhibition ([7]; measured here: with cisplatin IC20, at 5 µM) of the same compound?
Its inhibition is -31.8%.

What about the inhibition ([7]; single agent, at 5 µM) of the same compound?
Its inhibition is -17.4%.

What about the inhibition ([8]; at 0.5 µM) of the same compound?
Its inhibition is -42.2% (inactive).

What about the inhibition ([8]; measured here: combination with BGB at IC20, at 0.5 µM) of the same compound?
The inhibition was -45.9%.

And the inhibition ([8]; measured here: combination with cisplatin at IC20, at 0.5 µM)?
The inhibition was -41.5%.

What about the inhibition ([9]; at 0.5 µM) of the same compound?
The inhibition was -7.04% (inactive).

And the inhibition ([9]; measured here: combo with BGB at IC20, at 0.5 µM)?
The inhibition was -3.12%.

What about the inhibition ([9]; measured here: combo with cisplatin at IC20, at 0.5 µM) of the same compound?
Its inhibition is -7.71%.

And the inhibition ([10]; at 0.5 µM)?
Its inhibition is -5.21% (inactive).

What about the inhibition ([10]; measured here: inhibition with BGB combination, at 0.05 µM) of the same compound?
Its inhibition is -13.3%.

And the inhibition ([10]; measured here: inhibition with cisplatin combination, at 0.05 µM)?
The inhibition was -14.8%.

What about the inhibition ([11]; at 0.5 µM) of the same compound?
Its inhibition is -2.58% (inactive).

And the inhibition [11, 21]?
Its inhibition is 4.62%.

What about the inhibition [11, 22] of the same compound?
Its inhibition is -3.61%.

What about the inhibition ([12]; at 0.5 µM) of the same compound?
Its inhibition is -9.35% (inactive).

What about the inhibition ([12]; measured here: BGB combination, at 0.5 µM) of the same compound?
The inhibition was -10.8%.

What about the inhibition ([12]; measured here: BGB combination, at 5 µM) of the same compound?
The inhibition was -16.9%.

And the inhibition ([12]; measured here: cisplatin combination, at 0.5 µM)?
The inhibition was -22.4%.

And the inhibition ([12]; measured here: cisplatin combination, at 5 µM)?
The inhibition was -10.7%.

What about the inhibition ([13]; BGB combination, concentration series, at 5 µM) of the same compound?
The inhibition was 0.385%.

And the inhibition ([13]; at 0.5 µM)?
The inhibition was -5.4% (inactive).

What about the inhibition ([13]; cisplatin combination, concentration series, at 5 µM) of the same compound?
Its inhibition is -6.29%.

What about the inhibition [14] of the same compound?
Its inhibition is -11.4% (inactive).

And the inhibition ([14]; measured here: combo with BGB IC20)?
The inhibition was -7.44%.

And the inhibition ([14]; measured here: combo with cisplatin IC20)?
Its inhibition is -19.9%.

And the inhibition ([15]; at 0.5 µM)?
Its inhibition is -4.3% (inactive).

And the inhibition ([15]; cisplatin combination, at 0.5 µM)?
The inhibition was -7.3%.

What about the inhibition ([15]; cisplatin combination, at 5 µM) of the same compound?
The inhibition was -44.5%.

And the inhibition ([15]; measured here: BGB IC40 combination 0.05 uM, at 0.05 µM)?
The inhibition was 12.9%.

What about the inhibition ([15]; single agent, at 5 µM) of the same compound?
Its inhibition is -7.11%.

What about the inhibition ([16]; at 0.5 µM) of the same compound?
The inhibition was -5.93% (inactive).

What about the inhibition ([16]; cisplatin combo, at 5 µM) of the same compound?
The inhibition was -28.2%.

And the inhibition ([16]; measured here: BGB IC40 combination, at 0.05 µM)?
Its inhibition is -1.89%.

What about the inhibition [16, 21] of the same compound?
Its inhibition is -10.4%.

What about the inhibition ([16]; single agent, at 5 µM) of the same compound?
The inhibition was -39.8%.

What about the inhibition ([17]; at 0.5 µM) of the same compound?
The inhibition was -56.2% (inactive).

And the inhibition [17, 19]?
The inhibition was -15.6%.

What about the inhibition [17, 20] of the same compound?
Its inhibition is -76.5%.

And the inhibition ([17]; single agent, at 0.05 µM)?
Its inhibition is 10.9%.

What about the inhibition ([17]; single agent, at 5 µM) of the same compound?
The inhibition was 6.02%.
